# Test results taken from the supplement of paper PMC8728848.
# This excerpt belongs to a sample that is enriched for the strongest signals.
# Tests used:
# Assay in all cases: glycan array binding signal (z-score within array); higher = stronger binding
# Details in all cases: glycan notation: IUPAC condensed, linker removed
# [1] = test system: Neu5Ac(a2-3)[Neu5Ac(a2-6)]GalNAc
# Procedure, shortened: (§1)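 Arrays were curated from the Consortium for Functional Glycomics database, 3228 in total, and kept only where the protein sequence was available. Binding is expressed as a within-array Z-score. This score was averaged across arrays of the same protein sequence at different concentrations or buffers and across linkers, and negative values can be read as non-binding.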
# [2] = test system: Neu5Ac(a2-6)Gal(b1-4)GlcNAc(b1-3)Gal(b1-3)GlcNAc
# Procedure, shortened: as §1
# [3] = test system: Neu5Ac(a2-3)Gal6S(b1-4)[Fuc(a1-3)]GlcNAc6S(b1-3)Gal(b1-4)Glc
# Procedure, shortened: as §1
# [4] = test system: Neu5Ac(a2-6)Gal(b1-4)GlcNAc(b1-2)Man(a1-3)[Neu5Ac(a2-6)Gal(b1-4)GlcNAc(b1-2)Man(a1-6)]Man(b1-4)GlcNAc(b1-4)GlcNAc
# Procedure, shortened: as §1
# [5] = test system: Neu5Ac(a2-6)Gal(b1-4)GlcNAc(b1-2)Man(a1-3)[Neu5Gc(a2-6)Gal(b1-4)GlcNAc(b1-2)Man(a1-6)]Man(b1-4)GlcNAc(b1-4)GlcNAc
# Procedure, shortened: as §1
# [6] = test system: Neu5Ac(a2-6)Gal(b1-4)GlcNAc(b1-2)[Neu5Ac(a2-3)Gal(b1-4)GlcNAc(b1-4)]Man(a1-3)[Neu5Ac(a2-3)Gal(b1-4)GlcNAc(b1-2)Man(a1-6)]Man(b1-4)GlcNAc(b1-4)GlcNAc
# Procedure, shortened: as §1
# [7] = test system: Neu5Ac(a2-6)Gal(b1-4)GlcNAc(b1-3)Gal(b1-4)GlcNAc(b1-3)Gal(b1-4)GlcNAc(b1-2)Man(a1-3)[Neu5Ac(a2-6)Gal(b1-4)GlcNAc(b1-3)Gal(b1-4)GlcNAc(b1-3)Gal(b1-4)GlcNAc(b1-2)Man(a1-6)]GalNAc
# Procedure, shortened: as §1
# [8] = test system: Neu5Ac(a2-6)Gal(b1-4)GlcNAc(b1-3)Gal(b1-4)[Fuc(a1-3)]GlcNAc(b1-3)Gal(b1-4)[Fuc(a1-3)]GlcNAc
# Procedure, shortened: as §1
# [9] = test system: Neu5Ac(a2-6)Gal(b1-4)GlcNAc(b1-2)[Neu5Ac(a2-6)Gal(b1-4)GlcNAc(b1-6)]Man(a1-6)[Neu5Ac(a2-6)Gal(b1-4)GlcNAc(b1-2)Man(a1-3)][GlcNAc(b1-4)]Man(b1-4)GlcNAc(b1-4)GlcNAc
# Procedure, shortened: as §1
# [10] = test system: Neu5Ac(a2-3)Gal6S(b1-4)GlcNAc
# Procedure, shortened: as §1
# [11] = test system: Neu5Ac(a2-3)[GalNAc(b1-4)]Gal(b1-4)Glc
# Procedure, shortened: as §1
# [12] = test system: Neu5Ac(a2-6)Gal(b1-3)GlcNAc(b1-3)[Gal(b1-4)GlcNAc(b1-6)]Gal(b1-4)Glc
# Procedure, shortened: as §1
# [13] = test system: Neu5Ac(a2-6)Gal(b1-4)GlcNAc(b1-2)Man(a1-3)[GlcNAc(b1-2)Man(b1-4)GlcNAc(b1-2)Man(a1-6)]Man(b1-4)GlcNAc(b1-4)GlcNAc
# Procedure, shortened: as §1
# [14] = test system: Neu5Ac(a2-6)Gal(b1-4)GlcNAc(b1-3)Gal(b1-4)GlcNAc
# Procedure, shortened: as §1
# [15] = test system: Neu5Ac(a2-6)Gal(b1-4)GlcNAc(b1-3)GalNAc
# Procedure, shortened: as §1
# [16] = test system: Neu5Ac(a2-6)Gal(b1-4)GlcNAc(b1-2)Man(a1-6)Man(b1-4)GlcNAc(b1-4)GlcNAc
# Procedure, shortened: as §1
# [17] = test system: Neu5Ac(a2-6)Gal(b1-4)GlcNAc(b1-3)Gal(b1-4)GlcNAc(b1-6)[Gal(b1-3)]GalNAc
# Procedure, shortened: as §1
# [18] = test system: Neu5Ac(a2-6)Gal(b1-4)GlcNAc(b1-2)Man(a1-3)[Neu5Ac(a2-6)Gal(b1-4)GlcNAc(b1-2)Man(a1-6)]Man(b1-4)GlcNAc(b1-4)[Fuc(a1-6)]GlcNAc
# Procedure, shortened: as §1
# Neu5Ac(a2-3)GalNAc = test system: Neu5Ac(a2-3)GalNAc
# Procedure, shortened: as §1
# [19] = test system: Neu5Ac(a2-6)Gal(b1-4)GlcNAc(b1-2)Man(a1-6)[Gal(b1-4)GlcNAc(b1-2)Man(a1-3)]Man(b1-4)GlcNAc(b1-4)GlcNAc
# Procedure, shortened: as §1
substance,measurement,setting,value
LcI (Legionella pneumophila),glycan array binding signal (z-score),[1],-0.437
same,glycan array binding signal (z-score),[2],0.02
"SiiE (Salmonella typhimurium), A0A0H3NVH0",glycan array binding signal (z-score),[2],2.56
"MIC3-MAR1b (Eimeria tenella), B6VCV4",glycan array binding signal (z-score),[3],0.282
same,glycan array binding signal (z-score),[4],4.75
same,glycan array binding signal (z-score),[5],0.504
same,glycan array binding signal (z-score),[6],2.99
"MIC3-MAR5 (Eimeria tenella), B6VCV4",glycan array binding signal (z-score),[4],1.71
AgI/II Vhelical-GFP (Streptococcus mutans),glycan array binding signal (z-score),[7],1.12
same,glycan array binding signal (z-score),[8],1.26
AgI/IIC123-GFP (Streptococcus mutans),glycan array binding signal (z-score),[9],3.72
"SpGH101 (Streptococcus pneumoniae), Q8DR60",glycan array binding signal (z-score),[10],-0.178
same,glycan array binding signal (z-score),[11],-0.199
same,glycan array binding signal (z-score),[1],-0.195
same,glycan array binding signal (z-score),[12],-0.168
same,glycan array binding signal (z-score),[13],0.015
same,glycan array binding signal (z-score),[14],-0.199
same,glycan array binding signal (z-score),[15],2.23
Epa22,glycan array binding signal (z-score),[10],-0.771
same,glycan array binding signal (z-score),[12],-0.487
same,glycan array binding signal (z-score),[16],0.268
same,glycan array binding signal (z-score),[7],3.15
same,glycan array binding signal (z-score),[17],0.044
"Wza (Escherichia coli), P0A930",glycan array binding signal (z-score),[12],0.652
same,glycan array binding signal (z-score),[18],-0.578
"BambL (Burhholderia ambifaria), Q0B4G1",glycan array binding signal (z-score),Neu5Ac(a2-3)GalNAc,-0.313
same,glycan array binding signal (z-score),[19],-0.317
